Assay outcomes (PubChem BioAssay)
CCHF vOTU inh: blocks the CCHF virus ovarian tumor domain protease; AID 651958; inhibition, % at 11.5 µM; actives 0.55% (n = 370,000); CCHFV vOTU protease, Pep-AMC fluorescence; in the data active = inhibition above about 30%; note: 0% = vehicle wells with enzyme and 100% = no enzyme wells
Sa RN4220 lethal: S. aureus RN4220 growth inhibition. OD600, 16 h. inhibition, % (no concentration beside the values). actives 0.33% (n = 330,000). AID 1259311; in the data active = inhibition above about 85%;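 note: plate controls were untreated cells for no effect and reference antibiotic for full effect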
PfHsp40 rescue: compounds rescuing yeast from Plasmodium falciparum HSP40 toxicity; S. cerevisiae expressing PfHsp40, growth rescue, ATP luminescence; growth rescue, % at 12.5 µM; actives 0.68% (n = 340,000); AID 504582; in the data active = growth rescue above about 28%, passing the limit was not always enough;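 note: yeast W303a lacking pdr1 and pdr3 grown in galactose medium; growth measured after three days at 30 °C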
Sa ugtP lethal: growth inhibition of S. aureus ugtP deletion strain; S. aureus RN4220 ugtP deletion, OD600 growth, 16 h; growth inhibition, % (concentration not given with the values); AID 1259309; actives 0.54% (n = 330,000); in the data active = growth inhibition above about 68%;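 note: plate controls were untreated wells for no effect and antibiotic for full effect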
PrPC TRFRET: inhibitors of human cell surface prion protein PrPC; TR-FRET read-out; inhibition, % at 13.8 µM; P04156; actives 0.43% (n = 370,000); in the data active = inhibition above about 24%; note: 0% = median of the test wells and 100% = reference compound wells
PrP UTR inh: suppresses PrP 5' UTR mRNA reporter expression; actives 0.35% (n = 340,000); cell-based PrP 5' UTR mRNA reporter, plate reader; inhibition, % (concentration not given with the values); in the data active = inhibition above about 52%; note: 0 = median of the neutral control wells
PrPC confirm: cell surface PrPC inhibition, TR-FRET confirmation. AID 743200. shares compounds with PrPC TRFRET. actives 65% (n = 1,500). cell surface PrPC level. inhibition, % at 13.8 µM; in the data active = inhibition above about 25%
LD9 tox: counter-screen for PrPc inhibitors: cytotoxicity in LD9 cells. shares compounds with PrPC TRFRET. luminescence viability. inhibition, % at 13.8 µM. actives 29% (n = 1,500); in the data active = inhibition above about 9.5%
* = called active by the depositor; ? = inconclusive; . = no result given. Compounds with a hit are over-represented: about 2.1% of the library has one in this group of screens.

SMILES | CCHF vOTU inh | Sa RN4220 lethal | PfHsp40 rescue | Sa ugtP lethal | PrPC TRFRET | PrP UTR inh | PrPC confirm | LD9 tox
Cc1nc(SCC(=O)Nc2cc(C(N)=O)cc(C(N)=O)c2)c2c(C)c(C)sc2n1 | -2.2 | 7.9 | 1.8 | -9.6 | 84.9* | -9.8 | 94.0* | 2.2
O=C(O)C=CC(=O)c1ccc2c(c1)CCc1ccccc1-2 | . | 13.8 | . | 15.3 | . | . | . | .
Cc1cccc(NC2=CC(=NS(=O)(=O)c3cccs3)c3ccccc3C2=O)c1 | . | 7.9 | . | 7.3 | . | . | . | .
C#CCOCCOCCOCCNc1nc(N2CCN(C(=O)CCCCCCCCCCNC(=O)Cn3cc(CC(C)O)nn3)CC2)nc(N2CCN(C(=O)CCCCCCCCCCNC(=O)C(C(C)O)n3cc(C)nn3)CC2)n1 (stereo not drawn) | . | 2.4 | . | -1.8 | . | . | . | .
O=C(O)c1cc(-c2ccc(Br)s2)nc2ccccc12 | -12.3 | 12.1 | 10.3 | -1.8 | 33.5* | -16.1 | 52.8* | -7.0
COc1ccc(Nc2nc(NCc3ccco3)nc(NN=Cc3ccc(O)cc3)n2)cc1 | . | 9.2 | . | 2.1 | . | . | . | .
COC(=O)/C(C(C)=O)=C(/C=C/C=C/N(C)C)N(C)C | -6.5 | -1.3 | 0.5 | -4.1 | 50.1* | -5.4 | 6.5 | 4.3
COc1ccc2c(c1)c(C(=O)NN=Cc1cccs1)c(C)n2C | . | 3.3 | . | 2.4 | . | . | . | .
O=[N+]([O-])c1cccc(C=Nn2c(C3CCCCC3)n[nH]c2=S)c1 | . | 5.9 | . | -9.6 | . | . | . | .
Nc1ccccc1-c1ccccc1N | -2.9 | 0.3 | -0.7 | -2.3 | -1.5 | -10.2 | . | .
O=[N+]([O-])c1c(Nc2ccccc2O)ccc2nonc12 | 10.9 | 8.2 | -0.9 | -0.8 | -47.6 | -8.2 | . | .
CCN1C(=O)CS/C1=N\S(=O)(=O)c1ccc(Cl)cc1 | -10.3 | . | -0.8 | . | 6.8 | -10.5 | . | .
COc1cc(C=NNC(=O)Cn2cnc3ccccc3c2=O)ccc1O | . | 4.9 | . | 4.9 | . | . | . | .
COc1ccc(-c2cnc(SCC(=O)Nc3ccc4c(c3)OCO4)n2Cc2ccco2)cc1 | 8.1 | -6.7 | ? | 4.3 | 25.2* | -9.5 | 19.0 | 9.3*
COc1cccc(N2CCN(c3nc(-c4ccccc4C)cc(=O)[nH]3)CC2)c1 | -2.6 | -0.2 | 108.0* | -5.1 | 30.6* | -2.8 | 32.6* | 14.2*
O=C(Sc1cccc2cccnc12)c1ccccc1Br | -0.8 | . | 119.0* | . | 30.3* | 28.8 | 11.9 | 83.0*
COC(=O)C(c1ccccc1)N(C)S(=O)(=O)c1cccc(S(=O)(=O)N(C)C(C(=O)OC)c2ccccc2)c1 (stereo not drawn) | . | 2.6 | . | 6.6 | . | . | . | .
CCCC(CNC(CNC)C(C)CC)NCC1CCC(C(C)(C)C)CC1 (stereo not drawn) | . | -0.7 | . | -3.2 | . | . | . | .
CCc1ccc(NC(=O)C2CCCN(S(=O)(=O)c3ccc4c(c3)CCCN4C(C)=O)C2)cc1 (stereo not drawn) | -10.9 | 1.4 | 0.4 | 5.9 | 24.6* | -13.4 | 37.1* | 9.0
CC(C)(C=NNC(=O)CSCc1ccccc1Cl)CCC#N | . | 6.2 | . | -1.5 | . | . | . | .
O=C(NN=Cc1cccc([N+](=O)[O-])c1)c1cccc2cc[nH]c12 | . | 2.1 | . | 4.9 | . | . | . | .
COc1cccc(C(=O)NCc2ccc3c(c2)cc(C)n3C)c1 | 1.2 | 2.9 | -0.9 | 7.5 | 45.8* | -29.1 | 49.1* | -0.5
N#C/C(=C(/O)c1cccc(F)c1)c1nc2ccccc2s1 | 10.3 | 79.9 | -0.3 | 81.2 | 1.9 | -31.6 | . | .
CC(=O)Nc1cccc(C(C)=NNC(=O)c2ccc(Cl)cc2Cl)c1 | . | -0.9 | . | -1.5 | . | . | . | .
CON=C(Cn1ncc(N2CCCC2)c(Br)c1=O)c1ccc(Cl)cc1 | . | 2.0 | . | -3.5 | . | . | . | .
SMILES | CCHF vOTU inh | Sa RN4220 lethal | PfHsp40 rescue | Sa ugtP lethal | PrPC TRFRET | PrP UTR inh | PrPC confirm | LD9 tox
O=C(NCCc1cn2ccccc2n1)c1cc(COc2ccc3ncccc3c2)on1 | 13.7 | 18.4 | 1.1 | 10.4 | 25.1* | -1.0 | 40.5* | 48.7*
COc1ccc(-c2nc3ccc(Br)cn3c2Cc2cccc(F)c2)cc1OC | 3.1 | . | . | . | 35.6* | . | 65.2* | -7.6
CN(C)C(=O)c1cc(C(=O)c2ccccc2)c[nH]1 | 0.8 | 2.5 | 0.1 | 1.4 | 4.7 | -16.9 | . | .
CCCCOc1ccc(/C(O)=C2/C(=O)C(=O)N(Cc3cccnc3)C2c2ccncc2)c(C)c1 (stereo not drawn) | 5.8 | 5.1 | -1.3 | 13.7 | 44.8* | -13.0 | 70.5* | 2.4
COc1cc(/C=N/NC(=O)c2cncc(Br)c2)cc([N+](=O)[O-])c1O | 13.6 | . | -0.6 | . | 6.1 | -24.6 | . | .
COc1ccc2c(Cl)c(C(N)=O)sc2c1 | 11.1 | 2.2 | 1.1 | 19.8 | 78.6* | -6.8 | 99.5* | 1.6
CC1CCCN(c2ccc(C(=O)Nc3ccc4c(c3)OCO4)cc2[N+](=O)[O-])C1 (stereo not drawn) | 9.3 | -1.4 | 5.2 | -13.5 | 31.0* | -12.6 | 40.3* | 8.8
Cc1ccc(-n2[nH]c(C)c(C=NNc3ccc([N+](=O)[O-])cc3[N+](=O)[O-])c2=O)cc1C | . | 7.6 | . | 1.5 | . | . | . | .
COc1ccc2[nH]c3c(=S)nc[nH]c3c2c1 | -1.4 | 6.5 | -0.1 | -10.7 | 84.9* | -24.9 | 104.0* | 0.8
CCc1nc(SCC(=O)OC(C)C)c2ccccc2n1 | 3.9 | 3.8 | 0.0 | -1.8 | 82.7* | -11.9 | 97.3* | -5.7
Cn1nnnc1SCc1nc2scc(-c3ccc(Cl)cc3)c2c(=O)[nH]1 | -5.2 | -5.6 | -0.2 | -12.8 | 31.8* | -29.5 | 26.1* | 5.8
CCC(C)NC(=O)CCC(=O)OC1O[C@H]2OC3(C)CC[C@H]4[C@H](C)CCC(C1C)C24OO3 (stereo partly drawn) | 6.0 | 3.6 | 101.4* | -1.6 | 28.1* | -20.8 | 30.8* | 21.4*
CCCn1c(N)c(C(c2ccc(C(=O)OC)cc2)N2CCN(c3ccccc3)CC2)c(=O)[nH]c1=O (stereo not drawn) | 7.1 | -0.1 | 1.1 | 2.1 | 0.1 | -3.8 | . | .
NC(=O)CC(NC(=O)Cc1cccc2ccccc12)c1ccc(NCc2ccccc2)c([N+](=O)[O-])c1 (stereo not drawn) | 8.6 | . | 0.4 | . | -11.7 | -25.4 | . | .
O=C1OCCC1Sc1ncnc2sc3c(c12)CCC3 (stereo not drawn) | 4.2 | -0.9 | 2.9 | -1.2 | 56.1* | -5.2 | 63.7* | -5.7
O=[N+]([O-])c1cc(C(F)(F)F)ccc1N1CCC(O)CC1 | 9.7 | 1.2 | 0.8 | -3.2 | -21.4 | -20.9 | . | .
CC(=O)Nc1cc2ccccc2oc1=O | -3.1 | 0.1 | -0.8 | 6.5 | -2.0 | -9.1 | . | .
CCN(CC)S(=O)(=O)c1cc(C(=O)Nc2cccnc2)ccc1Cl | -2.8 | 1.9 | -2.0 | 6.1 | -6.3 | -49.7 | . | .
CCCN1C(=O)c2[nH]nc(-c3cc(Cl)c(C)cc3O)c2C1c1ccc(O)c(OC)c1 (stereo not drawn) | 21.2 | -3.6 | 1.3 | -6.3 | 25.6* | -10.5 | 9.7 | -7.2
COc1ccc2cc(C=NNC(=O)CSCc3ccc([N+](=O)[O-])cc3)c(Cl)nc2c1 | . | 13.8 | . | -1.4 | . | . | . | .
CCOC(=O)C1=CCC(c2cc(OC)c(OC)c(OC)c2)N(S(=O)(=O)c2ccc(C)cc2)C1C(=O)OCC (stereo not drawn) | . | 9.0 | . | -1.4 | . | . | . | .
Cc1nonc1NC(=O)CSc1nc(C2CCCCC2)nc2ccccc12 | 2.8 | 5.7 | 2.5 | -14.1 | 50.1* | -32.7 | 53.5* | -12.5
Cn1nnnc1Sc1ncnc2scc(-c3ccc(Br)cc3)c12 | 4.1 | 10.7 | -0.2 | 20.3 | 25.0* | -1.9 | 27.4* | 22.4*
